According to PubChem BioAssay AID463075 (University of Pittsburgh Molecular Library Screening Center, 2010):
Values joined by “and” are separate entries in the source; they are usually repeats but may differ in a detail not shown here. Equal values may be shown once. Screen size: about 220,000 compounds; about 150 (0.068%) were called active. The sample as a whole holds a higher share of actives than the screen did. A number with no mark means an inactive call.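 How the source made its calls: active means activation, meaning protection from cell death, of at least 50% relative to plate controls; inactive means activation below 50%.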

Assay: inhibitors of TNF-alpha triggered necroptosis, primary screen, cell-based, Jurkat FADD-/-, single concentration (AID 463075);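 further: necroptosis triggered by 40 ng/mL TNF-alpha added together with compound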
Settings: Jurkat FADD-/- TNF necroptosis rescue, ATP luminescence, 24 h; at 10 µM; hits give high values; 0 = TNF only, 100 = no-TNF cells

Q: For OCC1(CCc2ccccc2)CCN(Cc2ccc3nsnc3c2)CC1, which activation (protection from cell death) is on record?
A: The activation (protection from cell death) was 1.53%.

Q: With CCCN=C1NC(=O)C(CC(=O)NCCc2ccc(OC)c(OC)c2)S1 (stereo unspecified) as the compound, how does the activation (protection from cell death) read?
A: Its activation (protection from cell death) is 1.06%.

Q: Which activation (protection from cell death) does the source give for COc1cccc(OCCCN2CCCCCC2)c1 here?
A: The activation (protection from cell death) was 1.03%.

Q: With CCN(CC)CCNC(=O)c1ccc(NC(=O)c2c(F)cccc2Cl)cc1 as the compound, how does the activation (protection from cell death) read?
A: Its activation (protection from cell death) is -0.132%.

Q: With Cc1nnc(Nc2ccccc2F)s1 as the compound, how does the activation (protection from cell death) read?
A: The activation (protection from cell death) was 0.78%.

Q: For O=C(COC(=O)Cc1ccc(Br)cc1)Nc1c(F)c(F)c(F)c(F)c1F, which activation (protection from cell death) is on record?
A: The activation (protection from cell death) was -0.784%.

Q: Which activation (protection from cell death) does the source give for Clc1ccc(-c2cc(C3CCNCC3)[nH]n2)c(Cl)c1 here?
A: The activation (protection from cell death) was 4.13%.

Q: With CCN(CC)C(=O)CSc1nnc(CNc2ccc(F)cc2)n1Cc1ccco1 as the compound, how does the activation (protection from cell death) read?
A: The activation (protection from cell death) was 0.256%.

Q: With Cc1nnsc1C(=O)Nc1cccc(Cl)c1C as the compound, how does the activation (protection from cell death) read?
A: Its activation (protection from cell death) is 5.62%.

Q: Which activation (protection from cell death) does the source give for CNC(=O)c1nnc(Cc2ccc(Cl)cc2)o1 here?
A: The activation (protection from cell death) was 5.11%.

Q: Which activation (protection from cell death) does the source give for CC(C)CNC(=O)C(=O)NCc1ccccc1 here?
A: Its activation (protection from cell death) is 1.96%.

Q: Which activation (protection from cell death) does the source give for C=C1C2C[C@H](O)C(C)(C)[C@@]2(O)[C@H](O)C[C@]23C[C@@](C)(O)[C@H](CC[C@H]12)[C@H]3O (stereo partly specified) here?
A: Its activation (protection from cell death) is 1.07%.

Q: Which activation (protection from cell death) does the source give for CCCC(=O)n1nc(NCc2ccc(OC)cc2)nc1NCc1ccc(OC)cc1 here?
A: Its activation (protection from cell death) is 2.21%.

Q: For CCOC(=O)C1=C(CC)Nc2ccccc2N=C1NC(=O)c1cccc(S(=O)(=O)N2CCCC2)c1, which activation (protection from cell death) is on record?
A: The activation (protection from cell death) was -3.1%.

Q: Which activation (protection from cell death) does the source give for CCCOc1ccc(Cc2c(Cl)nc(SC)nc2NC)cc1 here?
A: The activation (protection from cell death) was -4.22%.

Q: With COc1ccc(/C=C/C(=O)c2cc(Br)ccc(=O)c2O)cc1 as the compound, how does the activation (protection from cell death) read?
A: The activation (protection from cell death) was -1.56%.

Q: Which activation (protection from cell death) does the source give for CC(=O)Nc1nc2c(s1)C(=O)NCC(C)(C)C2 here?
A: Its activation (protection from cell death) is 0.16%.

Q: Which activation (protection from cell death) does the source give for COc1ccc(CC(=O)NCc2nnc(SCC(=O)Nc3ncc(C)s3)n2C)cc1 here?
A: The activation (protection from cell death) was 1.73%.

Q: Which activation (protection from cell death) does the source give for CCCC1(C(=O)OC)NC(c2ccco2)C2C(=O)N(C)C(=O)C21 (stereo unspecified) here?
A: Its activation (protection from cell death) is 0.819%.

Q: Which activation (protection from cell death) does the source give for Cc1ccc(NC(=O)c2ccc(Oc3ncccn3)cc2)cc1 here?
A: Its activation (protection from cell death) is -0.146%.

Q: With COc1cc(C=O)ccc1Oc1nnnn1-c1ccccc1 as the compound, how does the activation (protection from cell death) read?
A: Its activation (protection from cell death) is -3.04%.

Q: Which activation (protection from cell death) does the source give for S=C(Nc1ccc(Br)cc1Cl)NC1CCN(Cc2ccccc2)CC1 here?
A: The activation (protection from cell death) was 1.9%.

Q: Which activation (protection from cell death) does the source give for COc1ccc(CCN2C(=O)CC(N3CCC(C(N)=O)CC3)C2=O)cc1OC (stereo unspecified) here?
A: The activation (protection from cell death) was 1.77%.

Q: With COc1ccc(-n2c(C)nc3c(cnn3-c3ccccc3)c2=O)cc1 as the compound, how does the activation (protection from cell death) read?
A: The activation (protection from cell death) was -4.93%.

Q: For O=c1ccnc(Nc2ccc(Cl)cc2)[nH]1, which activation (protection from cell death) is on record?
A: The activation (protection from cell death) was 2.1%.

Q: With O=C(c1ccc(S(=O)(=O)c2ccccc2)cc1)N1CCCCCC1 as the compound, how does the activation (protection from cell death) read?
A: Its activation (protection from cell death) is 1.36%.

Q: For O=C(Cc1cccc2ccccc12)NNC(=O)Nc1ccc(Cl)cc1, which activation (protection from cell death) is on record?
A: Its activation (protection from cell death) is 7.05%.

Q: For COC(=O)C1CCN(CC(N)=O)CC1, which activation (protection from cell death) is on record?
A: The activation (protection from cell death) was 1.78%.

Q: With O=C(Cc1c(F)cccc1Cl)Nc1ccc(-n2cnnn2)cc1 as the compound, how does the activation (protection from cell death) read?
A: The activation (protection from cell death) was 0.184%.

Q: Which activation (protection from cell death) does the source give for Cc1nn(C)c(C)c1S(=O)(=O)N1CCC(CO)(Cc2ccc(Cl)cc2)CC1 here?
A: The activation (protection from cell death) was -0.682%.

Q: Which activation (protection from cell death) does the source give for COc1ccc(NC(=O)c2sccc2SCC#N)cc1 here?
A: The activation (protection from cell death) was -2.27%.

Q: Which activation (protection from cell death) does the source give for CCOc1ccccc1NC(=O)C12CC3CC(C1)CC(c1ccc(C)cc1)(C3)C2 here?
A: Its activation (protection from cell death) is -1.89%.

Q: With COc1ccccc1C(=O)CSc1cccc[n+]1[O-] as the compound, how does the activation (protection from cell death) read?
A: The activation (protection from cell death) was -0.693%.

Q: For C=CCn1c(P(C)(=O)O)nc2ccccc21, which activation (protection from cell death) is on record?
A: The activation (protection from cell death) was 1.54% and 0.149%.

Q: Which activation (protection from cell death) does the source give for C=CCNC(=O)c1sc(SC)cc1-c1ccc(Cl)cc1 here?
A: The activation (protection from cell death) was -2.68%.

Q: For O=C(Nc1ccccc1-c1ccccc1)c1cccs1, which activation (protection from cell death) is on record?
A: The activation (protection from cell death) was -1.99%.

Q: Which activation (protection from cell death) does the source give for CCNc1nc(NCC)nc(N/N=C/c2ccc(O)c(OC)c2)n1 here?
A: Its activation (protection from cell death) is 22.3%.

Q: Which activation (protection from cell death) does the source give for CC(C)CCN1C(=O)c2ccc(C(=O)Nc3cccc(S(N)(=O)=O)c3)cc2C1=O here?
A: The activation (protection from cell death) was -1.31%.

Q: Which activation (protection from cell death) does the source give for CCc1ccccc1NC(=O)CN(c1ccc(OC)cc1OC)S(=O)(=O)c1ccccc1[N+](=O)[O-] here?
A: Its activation (protection from cell death) is 0.342%.

Q: Which activation (protection from cell death) does the source give for O=C(N/N=C1\CCSC1)c1cc(Cl)ccc1O here?
A: Its activation (protection from cell death) is -0.00524%.

Q: Which activation (protection from cell death) does the source give for COc1ccc(-n2c(C)nn(CC3CC3)c2=O)cc1 here?
A: Its activation (protection from cell death) is 68.3% (active).

Q: For COc1ccc(C(=S)Nc2ccccc2)cc1, which activation (protection from cell death) is on record?
A: Its activation (protection from cell death) is -4.07%.

Q: With Cc1c([N+](=O)[O-])c(N)nn1C as the compound, how does the activation (protection from cell death) read?
A: The activation (protection from cell death) was 0.221%.

Q: For CC(NC(=S)NNS(=O)(=O)c1ccc(C(C)(C)C)cc1)c1ccccc1 (stereo unspecified), which activation (protection from cell death) is on record?
A: Its activation (protection from cell death) is 5.41%.

Q: Which activation (protection from cell death) does the source give for COC(=O)COc1cccc2c(=O)n(CC(=O)NCc3ccccc3)ccc12 here?
A: The activation (protection from cell death) was -12.7%.

Q: With CS(=O)(=O)c1ccc2nc(NC(=O)c3ccc(N4CCCC4=O)cc3)sc2c1 as the compound, how does the activation (protection from cell death) read?
A: The activation (protection from cell death) was -0.943%.

Q: With O=C(Nc1ccn(Cc2ccccc2F)n1)c1ccc(COc2ccc(Cl)cc2Cl)o1 as the compound, how does the activation (protection from cell death) read?
A: The activation (protection from cell death) was -6.7%.

Q: With NS(=O)(=O)c1ccc(NC(=S)NC(=O)c2cccc(Br)c2)cc1 as the compound, how does the activation (protection from cell death) read?
A: The activation (protection from cell death) was -0.737%.

Q: With COC(=O)c1ccc(CSc2ccccc2C)o1 as the compound, how does the activation (protection from cell death) read?
A: Its activation (protection from cell death) is 6.63%.

Q: Which activation (protection from cell death) does the source give for Cc1nnsc1C(=O)N/N=C/c1ccccc1Cl here?
A: The activation (protection from cell death) was 3.7%.

Q: Which activation (protection from cell death) does the source give for Cn1nccc1NC(=O)Nc1ccc(OC(F)(F)F)cc1 here?
A: The activation (protection from cell death) was 2.9%.
